Compound activity deposited in PubChem BioAssay by National Center for Advancing Translational Sciences (NCATS).
TGFb SMAD3 inh – blocks TGF-b signaling | HepG2 CAGA-GFP TGF-b/SMAD3 reporter, GFP fluorescence, 18 h; TGF-beta stimulated, 500 pg/mL final | Potency, µM (titrated, usually from 46.1 µM), for the others: at the top dose activity, negative = inhibition, actives largely listed as inhibitors | 410,000 tested, 1.2% active; further: potency means the concentration at half of the fitted maximal effect; on the % scale 0 is the no-effect control and ±100 the full control effect; nearly all actives have a fitted effect of over 65% in size
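HEPG2 CAGA-GFP cells (1000/well, DMEM with 1% FBS) were pre-incubated 2 h at 37 degrees C, given compound by pin tool, then stimulated with TGF-beta at 500 pg/mL final for 18 h before per-cell GFP fluorescence imaging.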
HepG2 tox-1 – HepG2 cytotoxicity, counter-screen for TGF-b inhibitors; HepG2 CAGA-GFP viability, ATP luminescence, 18 h; Potency, µM (series often up to 46.1 µM), for inactives: at the top dose activity change, negative = cytotoxicity, usual class: cytotoxic; 410,000 tested, 0.76% active; AID 588856; further: potency means the concentration at half of the fitted maximal effect
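HepG2 CAGA-GFP cells (1000/well, DMEM with 1% FBS) received compound, then TGF-beta at 500 pg/mL final, and were incubated 18 hours at 37 degrees C. Viability was read by CellTiter-Glo luminescence. Media-only wells were set as complete cell-killing and DMSO as no toxicity.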
IL-1B inflam inh – inflammasome signaling inhibition, IL-1 beta readout | 360,000 tested, 4.7% active | activity change, % at 57.5 µM | THP-1 LPS/ATP IL-1B secretion, AlphaLISA, 16 h; stronger effect = lower value; in the data active means activity change below about -50%; inconclusive means mostly about -30% to -49%; further: on the % scale 0 is the no-effect control and ±100 the full control effect
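Secreted IL-1B measured by AlphaLISA bead assay after 16 h compound exposure of THP-1 cells; compounds (final up to 57.5 uM) added 1 h before LPS (250 ng/mL) and ATP (1.25 mM) stimulation; lower signal means less secretion.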
S2 tox – viability counter-screen for ATXN expression inhibitors | 400,000 tested, 0.49% active | S2 cells (HEK-293 line with an ATXN2-luciferase reporter) viability, CellTiter-Fluor protease fluorescence, 24 h | Potency, µM (top dose mostly 56.7 µM), usual class: cytotoxic; further: potency means the concentration at half of the fitted maximal effect; nearly all actives have a fitted effect of over 40% in size
ATXN2 expr inh – ATXN2 expression inhibition; HEK-293 ATXN2-luciferase reporter, luminescence, 24 h; Potency, µM (titrated, usually from 57 µM), without a hit: at the top dose activity change, negative = inhibition, usual class: inhibitors; 360,000 tested, 0.72% active; further: potency means the concentration at half of the fitted maximal effect; on the % scale 0 is the no-effect control and ±100 the full control effect; nearly all actives have a fitted effect of over 55% in size
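qHTS (up to 57 uM final) was run with 24 h compound exposure of reporter cells at 37 °C. Each well was multiplexed: SteadyGlo luminescence measured ATXN2-luciferase expression after a fluorogenic Gly-Phe-AFC viability readout (25 uM final).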
TGFb CAGA inh – confirmation of TGF-b signaling inhibitors in HepG2 reporter cells | shares compounds with TGFb SMAD3 inh | AID 720534 | Potency, µM (highest dose often 46.1 µM), for inactives: top-dose activity, negative = inhibition, usual class: inhibitors | HepG2 CAGA-GFP TGF-b reporter, GFP fluorescence, 18 h; cells stimulated with TGF-beta, 500 pg/mL | 1,600 tested, 63% active; further: potency means the concentration at half of the fitted maximal effect; on the % scale 0 is the no-effect control and ±100 the full control effect; nearly all actives have a fitted effect of over 65% in size
HepG2 tox-2 – counter-screen for TGF-b inhibitors: cytotoxicity in HepG2 cells; shares compounds with TGFb SMAD3 inh; HepG2 CAGA-GFP viability, ATP luminescence, 18 h; cells stimulated with TGF-beta, 500 pg/mL; Potency, µM (top dose mostly 46.1 µM), for inactives: at the highest dose activity, negative = cytotoxicity, hits mostly inhibitors; 1,600 tested, 27% active; AID 720535; further: potency means the concentration at half of the fitted maximal effect; on the % scale 0 is the no-effect control and ±100 the full control effect; nearly all actives have a fitted effect of over 70% in size
CCL64 TGFb inh – orthogonal confirmation of TGF-b inhibitors in CCL64 cells; shares compounds with TGFb SMAD3 inh; CCL64 CAGA-GFP reporter, TGF-b stimulated, GFP fluorescence, 18 h; Potency, µM (top dose mostly 46.1 µM), for the others: top-dose activity, negative = inhibition, most hits filed as inhibitors; 1,600 tested, 41% active; AID 720536; further: potency means the concentration at half of the fitted maximal effect; nearly all actives have a fitted effect of over 65% in size
TGFb COP inh – TGF-b inhibition validated with COP promoter; shares compounds with TGFb SMAD3 inh; 1,600 tested, 3% active; AID 720537; Potency, µM (top dose mostly 46.1 µM), inactives show at the top dose activity, negative = inhibition, most hits filed as inhibitors; HepG2 COP-GFP TGF-b reporter, GFP fluorescence, 18 h; cells stimulated by added recombinant TGF-beta; further: potency means the concentration at half of the fitted maximal effect; nearly all actives have a fitted effect of over 70% in size
* = called active by the depositor; i = inactive; u = inconclusive; x = not tested or not shown. A selection: hits, their analogues and other compounds. The true share with any hit is near 5.7%. Unless noted, the call rests on the fitted dose curve; in most records, active means well fitted curve in the direction sought with a large enough effect; inconclusive means small, poorly fitted or top-dose-only effect, or another doubt; inactive means no such curve, though single readings can be large; an effect the other way counts as inactive or inconclusive.

SMILES	TGFb SMAD3 inh	HepG2 tox-1	IL-1B inflam inh	S2 tox	ATXN2 expr inh	TGFb CAGA inh	HepG2 tox-2	CCL64 TGFb inh	TGFb COP inh
CCn1c(N2CCN(Cc3ccc([N+](=O)[O-])cc3)CC2)nc2ccccc21	u	-20%	-18	i	x	x	x	x	x
CNc1cncc(-c2cc(OC)ccc2OC)n1	-2%	-33%	-15	i	4%	x	x	x	x
COc1ccc(/C=C/C(=O)c2ccc(NC3=NCCCS3)cc2)cc1OC	13µM*	-3%	-109*	i	-13%	9.2µM*	16µM*	26µM*	-10%
CCc1ccc(C2c3c(-c4ccccc4O)n[nH]c3C(=O)N2Cc2cccnc2)cc1 (centres undefined)	u	-64%	x	x	u	x	x	x	x
COC(=O)[C@@]12CCCN1[C@H](c1ccc(-c3cccc(Cl)c3)c(OC)c1)[C@H]1C(=O)N(C)C(=O)[C@H]12	1%	-8%	-8	i	-19%	x	x	x	x
CC1CCCC(C)N1C(=O)Cn1cc(/C=C2/C(=O)Nc3ccccc32)c2ccccc21 (centres undefined)	6.3µM*	-17%	-55*	u	u	u	-21%	u	2%
CN(C)c1ccc(C2CCc3ccccc3N2C(=O)c2ccccc2)cc1 (centres undefined)	-12%	-19%	x	x	x	x	x	x	x
O=C(c1ccc([N+](=O)[O-])c(CS(=O)(=O)c2ccc(Cl)cc2)c1)N1CCCCC1	-9%	0%	4	i	-9%	x	x	x	x
O=C(c1cc(F)cc(F)c1)N1CCC(c2nc(-c3ccc(S(=O)(=O)N4CCCC4)cc3)no2)CC1	u	-2%	x	x	x	x	x	x	x
CNC[C@H](O)[C@@H](O)[C@H](O)[C@H](O)CO	x	x	x	i	11%	x	x	x	x
CCCOc1ccc(C(=O)Nc2cccc(-c3nc4ccccc4[nH]3)c2)cc1	u	-8%	x	u	u	x	x	x	x
Cc1ccc(S(=O)(=O)C(CNS(=O)(=O)c2ccc(F)c(C(F)(F)F)c2)c2ccco2)cc1 (centres undefined)	u	-55%	x	x	x	x	x	x	x
O=C(CCC(=O)c1ccc(F)cc1)Nc1cccc(S(=O)(=O)Nc2cccc(Cl)c2)c1	13µM*	-28%	8	i	0%	u	u	u	19%
COc1ccc(OC)c(NC(=O)NNC(=O)CCCOc2ccc(Cl)cc2C)c1	u	-21%	-55*	i	-21%	16µM*	-11%	4%	20%
Cc1ccc(NC(=O)Cn2c(=O)nc(-c3ccccc3F)c3cc(Cl)ccc32)c(Br)c1	-22%	-21%	x	i	-20%	x	x	x	x
CC(C)c1ccccc1OCC(=O)NC1CCCc2ccccc21 (centres undefined)	16µM*	-8%	-27	i	-26%	18µM*	u	u	11%
CN(Cc1cccc(Cl)c1Cl)C(=O)c1cccc(S(=O)(=O)N2CCN(Cc3ccccc3)CC2)c1	8.9µM*	-1%	-11	u	-23%	10µM*	u	u	13%
CN(C)CC(C(=O)c1ccccc1)c1ccccc1 (centres undefined)	4µM*	8.9µM*	-101*	x	22µM*	5.2µM*	10µM*	3.3µM*	u
[O-][n+]1cccc(/C(Cl)=N/OC[C@@H](O)CN2CCCCC2)c1	x	x	x	i	14%	x	x	x	x
CCOc1ccc(CN2CCN(C(=O)c3cccc4ccccc34)CC2)cc1	u	-41%	-83*	i	u	9.2µM*	u	3%	2%
CC(C)(C)c1ccc(Cn2c(=O)cnc3ccccc32)cc1	10µM*	-16%	30	i	u	18µM*	u	-27%	-15%
Oc1cccc(NC(=S)N=Nc2c(O)[nH]c3ccc(Br)cc23)c1	u	-105%	-5	i	-25%	x	x	x	x
CNc1c(Br)cc(/C=C2\C=C(C(O)c3cc(Br)c(NC)c(Br)c3)c3ccccc32)cc1Br (centres undefined)	-6%	-16%	x	x	x	x	x	x	x
Cc1ccc(C)n1-c1c(C(=O)NCCCN2CCN(c3ccc(F)cc3)CC2)sc2ncccc12	u	-33%	x	i	-21%	x	x	x	x
Cc1ccc(C)c(NC(=O)CSc2nnc(CNC(=O)c3ccccc3)n2-c2ccccc2)c1	-13%	-4%	x	i	-5%	x	x	x	x
SMILES	TGFb SMAD3 inh	HepG2 tox-1	IL-1B inflam inh	S2 tox	ATXN2 expr inh	TGFb CAGA inh	HepG2 tox-2	CCL64 TGFb inh	TGFb COP inh
CC(C)n1ncc2c(C(=O)N3CCN(Cc4ccc(Cl)s4)CC3)cc(C3CC3)nc21	10µM*	-1%	u	u	-9%	u	-29%	u	-9%
CCOc1c(Cl)cc(/C=N/NC(N)=S)cc1OC	14µM*	6%	155	i	x	u	6%	u	-28%
O=S(=O)(CC(CN1CCCCC1)N1CCCCC1)c1ccc2ccccc2c1 (centres undefined)	3.2µM*	11µM*	-97*	i	-20%	13µM*	13µM*	u	u
COc1ccc(CNCCc2ccccc2)cc1OCC(N)=O	1%	7%	-6	i	-6%	x	x	x	x
Cc1ccc(NC(=O)CSc2nnc(-c3cc4occc4n3C)n2-c2ccccc2C)c(C)c1	-4%	-15%	x	x	x	x	x	x	x
O=C(Oc1c(CN2CCOCC2)cc(Cl)c2cccnc12)c1ccccc1	2.8µM*	2.8µM*	u	11µM*	8.9µM*	-6%	u	u	4%
COc1ccc(CNC(=O)C[C@H]2C[C@H](C(=O)N3CCOCC3)[C@@]3(CCC4CCCC4)c4[nH]c5cc(-c6ccco6)ccc5c4CCN3C2=O)cc1OC	13µM*	-20%	u	i	u	6.5µM*	-21%	u	43%
